Compound activity (PubChem)
ALDH1A1 inh = qHTS Assay for Inhibitors of Aldehyde Dehydrogenase 1 (ALDH1A1) | AID 1030, 2008 | Purified ALDH1A1, NADH fluorescence, propionaldehyde substrate | Potency, µM (series often up to 75.3 µM), actives largely listed as inhibitors | Aldehyde dehydrogenase 1A1 (Homo sapiens), P00352 | 7.3% of 220,000 active
Target sequence (P00352 whole entry, looked up): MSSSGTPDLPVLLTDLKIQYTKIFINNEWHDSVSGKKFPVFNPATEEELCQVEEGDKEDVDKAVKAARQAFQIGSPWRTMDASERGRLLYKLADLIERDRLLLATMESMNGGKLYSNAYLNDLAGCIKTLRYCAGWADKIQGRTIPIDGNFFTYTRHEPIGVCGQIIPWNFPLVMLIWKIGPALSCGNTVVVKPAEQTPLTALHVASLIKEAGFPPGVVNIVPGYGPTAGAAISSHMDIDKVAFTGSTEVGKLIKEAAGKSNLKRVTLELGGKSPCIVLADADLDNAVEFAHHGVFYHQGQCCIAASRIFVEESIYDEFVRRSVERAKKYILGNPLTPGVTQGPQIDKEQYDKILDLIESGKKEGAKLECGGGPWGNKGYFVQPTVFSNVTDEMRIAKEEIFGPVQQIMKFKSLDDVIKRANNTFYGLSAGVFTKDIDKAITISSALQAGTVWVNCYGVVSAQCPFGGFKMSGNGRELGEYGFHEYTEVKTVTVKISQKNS
HPGD inh = qHTS Assay for Inhibitors of HPGD (15-Hydroxyprostaglandin Dehydrogenase); 15-hydroxyprostaglandin dehydrogenase [NAD(+)] (Homo sapiens), P15428; 4.3% of 150,000 active; purified HPGD, NADH fluorescence kinetic, PGE2 substrate; Potency, µM, usual class: inhibitors
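20 nM HPGD preincubated 15 min at room temperature with compound in 50 mM Tris-HCl pH 8, 0.01% Tween 20. Started with 1 mM NAD+ and 30 uM prostaglandin E2; NADH fluorescence (360/450 nm) read 5 times over 30-s intervals, last minus first.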
IMPase inh = qHTS Assay for Identifying the Cell-Membrane Permeable IMPase Inhibitors. inhibition (IP1 accumulation), % at 46.1 µM. Inositol monophosphatase 1 (Rattus norvegicus), P97697. CHO-M1 cells, IP1 accumulation, HTRF TR-FRET ratio. 120,000 tested, under 10 active; active = well fitted curve in the direction sought with a large enough effect in the signal ratio, not every such curve was filed as active; inconclusive = small, poorly fitted or top-dose-only effect, or a change in a side signal; inactive = no such curve, though single readings can be large or run the other way; the % refers to the signal ratio;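 note: cells stimulated with carbachol in lithium chloride buffer; higher means more IMPase inhibition seen as more IP1 and lower FRET ratio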
Target sequence (P97697 whole entry, looked up): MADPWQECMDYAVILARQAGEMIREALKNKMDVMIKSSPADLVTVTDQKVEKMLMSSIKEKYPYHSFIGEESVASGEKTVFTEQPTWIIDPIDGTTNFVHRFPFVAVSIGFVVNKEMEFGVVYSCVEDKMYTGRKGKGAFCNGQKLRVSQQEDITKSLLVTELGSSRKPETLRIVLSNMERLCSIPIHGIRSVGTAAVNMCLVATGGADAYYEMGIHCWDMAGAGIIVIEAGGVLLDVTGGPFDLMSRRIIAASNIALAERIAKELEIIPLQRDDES
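In this qHTS, compounds (final up to 46 uM) act on CHO-M1 cells that are then activated through the M1 receptor with carbachol, in pH 7.4 buffer containing 50 mM LiCl, for 30 min. IP1 accumulation is quantified by the IP-One immunoassay.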
Large screens that a line does not name were inactive. Rows were chosen to be rich in hits. Some 9% of all compounds tested hit in one or more screens of this group. Unless noted, calls come from the whole dose curve; as a rule, active = well fitted inhibition curve with a large enough effect (not every such curve was filed as active); inconclusive = small, poorly fitted or top-dose-only effect, or another doubt; inactive = no such curve, though single readings can be large or run the other way.

O=C(Nc1ccc2c(c1)nc1n2CCSC1)c1ccccc1	ALDH1A1 inh 22.4µM
COc1ccc(S(=O)(=O)N(C)c2ccc(C(=O)NCCC(C)C)cc2)cc1	HPGD inh 2µM
CCN(CC)c1ccc(NC(=O)CN2CCN(CC(=O)Nc3ccc(F)cc3)CC2)cc1	none
CCCCOc1ccc(C(=O)N/C(=C\c2cccc([N+](=O)[O-])c2)C(=O)OCCC)cc1	none
COc1ccc(Cc2noc(CN3CCCN(Cc4ccc(F)cc4)CC3)n2)cc1OC	none (no result: HPGD inh, IMPase inh)
CCOP(=O)(OCC)c1nc(-c2ccc(Cl)cc2Cl)oc1N1CCOCC1	none (no result: HPGD inh, IMPase inh)
Cc1ccc(C(=O)/C=C\C(=O)c2ccc(C)cc2)cc1	ALDH1A1 inh 7.1µM, HPGD inh 2.2µM (no result: IMPase inh)
Clc1ccc(OCc2cn3ccccc3n2)c2ncccc12	none (no result: HPGD inh, IMPase inh)
CCOC(=O)N1CCN(C(=O)c2ccc(N(Cc3ccccc3)S(C)(=O)=O)cc2)CC1	none
Cc1ccc(N2C(=O)[C@@H]3[C@H](C2=O)C2c4ccccc4C=CN2[C@@H]3C(=O)c2ccco2)cc1 (stereo not given in full)	ALDH1A1 inh 4.5µM, HPGD inh 32µM
CC(=O)Nc1ccc(S(=O)(=O)N2CCN(C(C)CCc3ccccc3)CC2)cc1 (stereo not given)	ALDH1A1 inh 32µM
COc1cccc(Nc2ncc3nc(-c4ccccc4)c(=O)n(C[C@H]4CCCO4)c3n2)c1	none (no result: IMPase inh)
O=C(NC(=S)Nc1ccc(N2CCCCC2)cc1)c1cccs1	ALDH1A1 inh 22µM, HPGD inh 32µM
O=C1CCN(Cc2nnnn2CC2CCCO2)c2ccccc2N1 (stereo not given)	none
FC(F)(F)c1ccccc1-c1nc(N2CCNCC2)c2ccccc2n1	ALDH1A1 inh inconclusive (no result: IMPase inh)
Cc1ccc(SCCNC(=O)C(C)C)cc1	none
COC(=O)COc1ccc(Oc2nc(NC(C)(C)C)nc(N3CCOCC3)n2)nn1	none (no result: ALDH1A1 inh, HPGD inh)
Cc1cc2ncn(/N=C/c3ccc(-c4ccccc4)o3)c2cc1C	HPGD inh inconclusive
CC(=O)Oc1cc2cccc(OC(C)=O)c(=O)c2c(OC(C)=O)c1OC(C)=O	ALDH1A1 inh 4µM (no result: HPGD inh, IMPase inh)
CCC(=O)OC1CCC2C3CCc4cc(O)ccc4C3CC[C@]12C (stereo not given in full)	none (no result: IMPase inh)
CCCCCC1(C(=O)OCC)CC(CSC(=N)N)OC1=O (stereo not given)	none (no result: HPGD inh, IMPase inh)
COc1ccccc1OCCCOc1ccc([N+](=O)[O-])cc1Cl	HPGD inh 15.8µM
Cn1c(SCc2nnc(-c3ccccc3Br)o2)nc2sc3c(c2c1=O)CCC3	HPGD inh 8.9µM
COc1cc(OC)cc(-c2nnc(Sc3ccc(C=O)cc3[N+](=O)[O-])o2)c1	ALDH1A1 inh 2µM, HPGD inh 14µM
CC#N	none (no result: IMPase inh)
CC(NC(=O)COc1ccc(Br)cc1)C(=O)O (stereo not given)	ALDH1A1 inh 10µM
CCCc1cc(C(=O)Nc2ccccc2SC)no1	ALDH1A1 inh inconclusive, HPGD inh 22µM
CCCCCCn1c(CN2CCN(C(=O)c3ccco3)CC2)nc2c1c(=O)n(C)c(=O)n2C	ALDH1A1 inh 1.26µM, IMPase inh inconclusive
Cc1noc(C)c1C(=O)N1CCC[C@@]2(CCN(C(c3ccccc3)c3ccccc3)C2)C1	none (no result: IMPase inh)
OCC(O)CN1CCN(c2ccccc2)CC1 (stereo not given)	none (no result: IMPase inh)
N#CCSc1nc2ccccc2c2nc3ccccc3n12	none (no result: IMPase inh)
C#CCCCO/N=C1/C[C@@H](O)[C@@H](O)[C@@H]2[C@@H]3C(=O)N([C@@H](C)c4ccccc4)C(=O)[C@H]3CC[C@H]12	none (no result: HPGD inh, IMPase inh)
Cc1ccc2nc(Cl)c3cc(C(=O)NCCCN4CCCC4)sc3c2c1	none (no result: HPGD inh, IMPase inh)
COc1cc2nc(CN(C)CC(=O)Nc3ccc(N4CCOCC4)cc3)[nH]c(=O)c2cc1OC	ALDH1A1 inh 28µM, HPGD inh inconclusive
C/C(=N\NC(=O)c1cccc(F)c1)c1cccc(NC(=O)c2ccc(F)cc2)c1	none (no result: HPGD inh, IMPase inh)
O=C(Nc1ccccc1C(=O)N1CCN(Cc2ccccc2)CC1)c1ccccn1	none
COC(=O)C1=C(C(=O)OC)[C@@H]2N(C)c3ccccc3[C@@]23C[C@@H](C(=O)OC)N(S(=O)(=O)c2ccc(OC)cc2)C3=N1	none (no result: IMPase inh)
Cc1ccsc1/C=N\NC(=O)c1n[nH]c2c1CCC2	none
CCCCCOP(=O)(OCCCCC)C1(NS(=O)(=O)c2ccccc2)C=CC(=O)c2ccccc21 (stereo not given)	none (no result: HPGD inh)
O=C(NNC(=O)c1c(F)cccc1F)c1sccc1-n1cccc1	none (no result: HPGD inh, IMPase inh)
CCN(CC)c1ncccc1C(=O)NCc1cccs1	none
COc1ccc(N2CCN(C(=O)c3ccc(N(C)S(=O)(=O)c4ccc(C)cc4)cc3)CC2)cc1	none (no result: HPGD inh, IMPase inh)
C/C(=N\NC(=O)CC1N=C(Cc2ccccc2)NNC1=O)c1ccc(Br)cc1 (stereo not given)	none (no result: HPGD inh, IMPase inh)
CCN(CC)S(=O)(=O)c1ccc(NC(=O)CN(c2ccccc2)S(=O)(=O)N(C)C)cc1	none (no result: ALDH1A1 inh, HPGD inh)
CSc1ccccc1-c1n[nH]c(=S)o1	ALDH1A1 inh 22µM (no result: HPGD inh, IMPase inh)
CCOC(=O)CNC(=O)O[C@H]1C(=O)c2ccc(OC)cc2O[C@@H]1c1ccc2c(c1)OCO2	none (no result: IMPase inh)
O=C(CCNc1ccc(Cl)c(C(F)(F)F)c1)c1ccco1	ALDH1A1 inh 8.9µM, IMPase inh inconclusive
C/C(CC(=O)N(C(C)C)C(C)C)=N\NC(=O)c1ccccc1Br	none (no result: IMPase inh)
O=[N+]([O-])c1cccc(CNC2CCCCCC2)c1	none (no result: HPGD inh, IMPase inh)
COc1ccccc1CNc1ccc(CNc2ncn[nH]2)cc1	none (no result: HPGD inh, IMPase inh)
CCn1c(SCC(=O)Nc2ccc(OC)cc2)nnc1-c1ccco1	none
c1ccc(Sc2ncnc3c2oc2ccccc23)cc1	ALDH1A1 inh inconclusive, HPGD inh 32µM
Cn1cccc1/C=C1\Cc2ccccc2C1=O	ALDH1A1 inh 11µM (no result: HPGD inh, IMPase inh)
Cc1ccc(/C=N/n2c(-c3ccc(Cl)cc3)n[nH]c2=S)s1	none (no result: HPGD inh, IMPase inh)
CCc1nc(OCc2ccco2)c2sc3nc4c(cc3c2n1)COC(C)(C)C4	ALDH1A1 inh inconclusive
COC(=O)CN1C(=S)N(c2ccc(Cl)cc2)C(=O)C1CC(=O)Nc1ccc(F)cc1 (stereo not given)	ALDH1A1 inh inconclusive
N#CC1=C(N)N(c2ncn[nH]2)C2=C(C(=O)CCC2)C1c1ccccc1 (stereo not given)	none (no result: HPGD inh, IMPase inh)
Cc1ccccc1OCCn1c(=N)n(C(C)C)c2ccccc21	none (no result: ALDH1A1 inh, HPGD inh)
CCOC(=O)c1c(NC(=S)Nc2ccc(Cl)cc2)sc2c1CCN(C)C2	ALDH1A1 inh 25µM (no result: IMPase inh)
O=C1c2cccc(OCC(=O)N3CCCc4ccccc43)c2CCN1Cc1ccccc1	none
COc1ccc(-c2csc3c2[N+]2=CCC=C2C3=O)cc1	none (no result: IMPase inh)
O=C(CN1CCOCC1)N/N=C/c1cc2ccccc2nc1Cl	ALDH1A1 inh inconclusive, HPGD inh inconclusive
COc1ccc(NS(=O)(=O)c2ccc(Oc3ncccn3)cc2)cc1	none
COC(=O)c1c(-c2ccc(C)cc2)csc1NC(=O)c1c(-c2ccccc2)noc1C	ALDH1A1 inh inconclusive, HPGD inh inconclusive
NCC1O[C@@H](O[C@H]2C(O)C(O[C@@H]3C(O[C@H]4OC(CO)C(O)C(O)C4N)C(N)CC(N)[C@H]3O)O[C@@H]2CO)C(N)C(O)C1O (stereo not given in full)	none (no result: IMPase inh)
Cc1cc(C)n(/N=C/c2cccc([N+](=O)[O-])c2)c(=O)c1	HPGD inh inconclusive (no result: IMPase inh)
COc1cccc(Nc2ncc3nc(-c4cc(F)cc(F)c4)c(=O)n(CCC#N)c3n2)c1	none (no result: IMPase inh)
O=S(=O)(c1ccc(F)cc1)N1CCN(Cc2ccccn2)CC1	none (no result: HPGD inh, IMPase inh)
